What was measured:
Assay in all cases: PBM binding z-score (relative to random genomic background probes); higher = stronger binding; sequences stand for … in GC…GCGATTGACAGCGTAGAATGAAGG
[1] = test system: FXR:RXRa (NR concentration 270 nM, RXRa partner concentration 90 nM)
Procedure, shortened: (§1)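 On custom Agilent 4×180K arrays, double-stranded probes with 34-nt variable regions carried direct-repeat seeds, single-nucleotide variants, half-site ablations or random human genomic background. Ligand-free nuclear receptor dimers were applied for 1 h, and binding was read with antibodies against each partner (one per run). Binding z-scores come from regression-normalized fluorescence, with the random background probes as reference.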

[2] = test system: LXRa:RXRa (NR concentration 270 nM, RXRa partner concentration 90 nM)
Procedure, shortened: as §1

[3] = test system: LXRa homodimer (NR concentration 270 nM)
Procedure, shortened: as §1

[4] = test system: LXRb:RXRa (NR concentration 270 nM, RXRa partner concentration 90 nM)
Procedure, shortened: as §1

[5] = test system: LXRb homodimer (NR concentration 270 nM)
Procedure, shortened: as §1

[6] = test system: PPARa:RXRa (NR concentration 270 nM, RXRa partner concentration 90 nM)
Procedure, shortened: as §1

[7] = test system: PPARg:RXRa (NR concentration 180 nM, RXRa partner concentration 90 nM)
Procedure, shortened: as §1

[8] = test system: PPARg:RXRa 270nM:90nM, anti-RXR (NR concentration 270 nM, RXRa partner concentration 90 nM)
Procedure, shortened: as §1

[9] = test system: PPARg:RXRa 30nM:10nM, anti-RXR (NR concentration 30 nM, RXRa partner concentration 10 nM)
Procedure, shortened: as §1

[10] = test system: PPARg:RXRa 90nM:30nM, anti-RXR (NR concentration 90 nM, RXRa partner concentration 30 nM)
Procedure, shortened: as §1

Sequence	PBM binding z-score [1]	PBM binding z-score [2]	PBM binding z-score [3]	PBM binding z-score [4]	PBM binding z-score [5]	PBM binding z-score [6]	PBM binding z-score [7]	PBM binding z-score [8]	PBM binding z-score [9]	PBM binding z-score [10]
TGTTGTAGATCAATAGAGGTTAAGAAAGTGCGCT	1.03	3.59	1.16	1.94	1.01	1.63	0.0938	0.944	0.473	0.795
CATACAGGGTCAACTAGGCCAGAGTAGGGACGGC	6.88	4.92	0.472	4.1	0.96	5.82	6.43	5.91	2.49	4.66
CCGACTGGGGCAAAGGTTACCATCCTCAGTACGA	1.66	1.25	-0.21	1.79	-0.941	5.49	10.9	9.37	8.35	10.1
CCTGCTGGGCCAAAGGTCATTGATTCCAATGCTC	5.24	5.14	3.92	4.66	0.872	5.78	9.98	8.99	8.27	9.45
ACTAGTTGGTCAGCTGACGTCACACACAATTCGG	0.0857	0.103	-0.224	0.522	0.287	0.229	0.969	-0.246	-0.0374	-0.0611
CCTACTGGGCCAAAAAGGTCATTGACGCCGATAA	3.87	4.62	2.87	4.33	0.108	4.61	3.21	4.25	1.8	3.54
TTACCAAGGTGCAGGTCGTTGATCCCTCTGTAGA	0.967	1.17	0.154	0.819	-0.626	0.827	-0.238	0.806	0.416	0.733
ACTAGCAGGCCATGGGTCACTCAAGATTAGTCCG	0.425	0.807	-0.304	0.694	-0.564	2.85	4.82	5.14	4.15	5.31
CCAGACAGGTGAGAAGCTAACTCAGCCTCGATTA	-0.201	-0.31	-0.163	-0.228	-0.869	0.155	0.347	0.159	-0.632	-0.0205
TAGCCTAGGTCATGCGGGCCAGTTTAGTGTCGGC	3.92	3.15	0.212	1.71	-0.269	3.27	1.32	2.02	-0.211	1.01
CTACCAATGTGAACAAGGTCGTTGATTACTATTC	0.783	1.15	0.608	1.83	0.441	1.51	0.331	0.322	0.12	0.449
TCGAGTAGGATAGTCGGGGCATTCAGCCAACATA	-0.379	-0.526	-0.613	-0.239	-0.624	-0.194	-0.199	0.184	0.98	0.413
